Experimental data: PubChem BioAssay (NCATS)
Records with an inconclusive call do not appear. Activity calls are given as the source filed them. Calls come from the whole dose curve; as a rule, active = well fitted curve in the direction sought with a large enough effect; inconclusive = small, poorly fitted or top-dose-only effect, or another doubt; inactive = no such curve, though single readings can be large; an effect the other way counts as inactive or inconclusive.

Legend:
[1] = target: Phospholipid hydroperoxide glutathione peroxidase GPX4 (Homo sapiens) (UniProt P36969); assay: Primary qHTS Assay for Inhibitors of Recombinant Selenoprotein Glutathione Peroxidase 4 (GPX4) (AID 1845192); note: nearly all actives have a fitted effect of over 65% in size; for activity change, negative = inhibition: series mostly up to about 50 µM; % is set by controls: 0 for no effect and ±100 for the full control effect
Outline: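 GR-coupled readout: 100 nM GR, 1 mM GSH, 0.5 mM NADPH; NADPH fluorescence (ex 340/em 450 nm) read at t=0 and after 15 min RT. GPX4 200 nM, preincubated 30 min with compound; substrate 0.5 mM CHP.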

[2] = target: Luciferin 4-monooxygenase (Photinus pyralis) (UniProt P08659); assay: Primary firefly luciferase (FLuc) qHTS assay for identification of artifact compounds. (AID 1845220); note: nearly all actives have a fitted effect of over 60% in size;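 for activity change, negative = inhibition: series mostly up to about 54 µM; plate controls were DMSO vehicle for no effect and no enzyme for full effect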
Outline: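 In this counter-screen for luciferase artifacts, test compounds met substrate (10 uM each luciferin and ATP) before 10 nM enzyme started the reaction. Light output was measured 5 min later.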

[3] = Primary fluorescence-based thiol-reactive (MSTI) qHTS assay for identification of artifact compounds. (AID 1845221); note: nearly all actives have a fitted effect of over 65% in size; note: potency is the fitted concentration of half-maximal effect;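 for activity change, negative = thiol reactive: series mostly up to about 54 µM; thiol-reactive compounds lower the probe fluorescence signal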
Outline: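 Probe: MSTI 4 uM, PBS pH 7.4, 2% DMSO. Incubation 1 h, RT, light-protected. Readout fluorescence 525/598 nm.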

[4] = tested on: Nanoluciferase (engineered Oplophorus gracilirostris luciferase); assay: Primary Nanoluciferase (NLuc) qHTS assay for identification of artifact compounds. (AID 1845222);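 note: NLuc secreted into diluted conditioned medium of S16 cells; series mostly up to about 54 µM; 0% = DMSO and -100% = no enzyme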
Outline: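 Using secreted nanoluciferase in S16 culture medium (0.22 um filtered, 1:55 dilution), compounds were preincubated 15 min at RT. Signal was generated with Nano-Glo reagent (1:100) over 5 min.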

[5] = Primary redox qHTS assay for identification of artifact compounds. (AID 1845223);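 note: 0% = DMSO and 100% = reference compound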
Outline: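 Amplex Red (25 uM) and HRP (250 mU/mL) in HBSS, with compounds for 15 min, then 250 uM DTT for 30 min, room temperature, dark. Fluorescence 525/598 nm read; normalized to DMSO and 10 uM DA3003; Hill fit.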

Sequence of Phospholipid hydroperoxide glutathione peroxidase GPX4 (Homo sapiens) (P36969 whole entry, looked up): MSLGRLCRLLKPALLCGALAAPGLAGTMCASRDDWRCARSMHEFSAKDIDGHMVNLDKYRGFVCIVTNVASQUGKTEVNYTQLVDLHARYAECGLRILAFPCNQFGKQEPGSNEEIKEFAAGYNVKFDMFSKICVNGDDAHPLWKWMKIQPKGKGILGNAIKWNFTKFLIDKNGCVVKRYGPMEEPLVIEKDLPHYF

CC(C)(C)OC(=O)N1CCC(OCc2nc(-c3ccncc3)no2)CC1
inactive: Potency [1] | Potency [2] | Potency [3] | Potency [4] | Potency [5]

O=C(CCCCN1CCOCC1)Nc1ccc(-c2cccnc2)cc1
inactive: Potency [1] | Potency [2] | Potency [3] | Potency [4]

COc1ccc([C@@H]2OC[C@H]3[C@@H]2CO[C@@H]3c2ccc(OC3OC(CO)C(O)C(O)C3O)c(OC)c2)cc1OC (stereo partly specified)
active: Potency [3] 8.22 µM
inactive: Potency [1] | Potency [2] | Potency [4]

CC1CC2OC3(OC2C(C)(C)O)C1C1(C)CCC24CC25CCC(O[C@@H]2OC[C@@H](O)[C@H](O)[C@H]2O)C(C)(C)C5CC=C4C1(C)C3O (stereo partly specified)
inactive: Potency [1] | Potency [2] | Potency [3] | Potency [4] | Potency [5]

CC(C)=CCC/C(C)=C/CO[C@@H]1O[C@H](CO)[C@@H](OC(=O)/C=C/c2ccc(O)cc2)[C@H](O[C@@H]2O[C@@H](C)[C@H](O)[C@@H](O)[C@H]2O)[C@H]1O
inactive: Potency [1] | Potency [2] | Potency [3] | Potency [4]

CC(C)[C@@H](CS(=O)(=O)C(C)C)N1C(=O)[C@@](C)(CC(=O)O)C[C@H](c2cccc(Cl)c2)[C@H]1c1ccc(Cl)cc1
inactive: Potency [1] | Potency [2] | Potency [3] | Potency [4]

COc1cc2c(c(OC)c1CC=C(C)C)C[C@H](c1ccc(O)cc1O)CO2
active: Potency [3] 13.1 µM
inactive: Potency [1] | Potency [2] | Potency [4] | Potency [5]

COc1c(C)c(OCC(O)C(C)(C)O)cc2c1COC2=O (stereo unspecified)
inactive: Potency [1] | Potency [2] | Potency [3] | Potency [4] | Potency [5]

OCC1OC(Oc2cc(O)cc(/C=C/c3ccc(O)cc3)c2)C(O)C(O)C1O (stereo unspecified)
inactive: Potency [1] | Potency [2] | Potency [4] | Potency [5]
active: Potency [3] 2.93 µM

Nc1ncnc2c([C@@H]3N[C@H](CO)[C@@H](O)[C@H]3O)c[nH]c12
inactive: Potency [1] | Potency [2] | Potency [3] | Potency [4] | Potency [5]

COc1cc2oc(-c3ccc(O)cc3O)cc2c(OC)c1CC=C(C)C
inactive: Potency [1] | Potency [2] | Potency [4] | Potency [5]
active: Potency [3] 6.56 µM

CC1=C2C[C@H]3O[C@@]3(C)CCC3O[C@@]3(C)C[C@@]2(O)OC1=O (stereo partly specified)
inactive: Potency [1] | Potency [2] | Potency [3] | Potency [4] | Potency [5]

CC(=O)O[C@H]1[C@H](O[C@H]2[C@@H]3C=CO[C@@H](O[C@@H]4O[C@H](CO)[C@@H](O)[C@H](O)[C@H]4O)[C@@H]3[C@@]3(CO)O[C@@H]23)O[C@@H](C)[C@H](OC(=O)/C=C/c2ccccc2)[C@H]1OC(=O)/C=C/c1ccccc1
inactive: Potency [1] | outcome [2] inactive [at 11.6 µM] | activity change, negative = thiol reactive [3] 2.44% [at 11.5 µM] | activity, negative = inhibition [4] 2.49% [at 11.6 µM] | redox activity (% of DA3003) [5] 5.63% [at 11.5 µM]

CC1CCN(C(=O)CC#N)CC1N(C)c1ncnc2[nH]ccc12 (stereo unspecified)
inactive: Potency [1] | Potency [2] | Potency [3] | Potency [4] | Potency [5]

O=C(Nc1ccc(S(=O)(=O)Nc2ccccc2Cl)c(Cl)c1)c1ccccn1
inactive: Potency [1] | Potency [2] | Potency [3] | Potency [4] | Potency [5]

C/C(=C\CC[C@@H](C)[C@H]1CC(O)[C@@]2(C)C3CC[C@H]4C(C)(C)[C@@H](OC5OCC(O)C(O)C5OC5OC(CO)C(O)C(O)C5O)CC[C@@]45C[C@@]35CC(O)[C@]12C)C(=O)O (stereo partly specified)
inactive: Potency [1] | Potency [2] | Potency [3] | Potency [4] | Potency [5]

CC(C)=CCC/C(C)=C/CC/C(C)=C/COC1OC(COC2OCC(OC3OCC(O)C(O)C3O)C(O)C2O)C(O)C(OC2OC(C)C(OC3OC(C)C(OC4OCC(OC5OC(C)C(O)C(O)C5O)C(O)C4O)C(O)C3O)C(O)C2O)C1O (stereo unspecified)
inactive: activity change, negative = inhibition [1] 4.38% [at 9.73 µM] | outcome [2] inactive [at 11.6 µM] | activity change, negative = thiol reactive [3] 139% [at 11.5 µM] | activity, negative = inhibition [4] -0.192% [at 11.6 µM] | redox activity (% of DA3003) [5] 11.7% [at 11.5 µM]

CN(C)C(=O)NC1CCC(CCN2CCN(c3cccc(Cl)c3Cl)CC2)CC1 (stereo unspecified)
inactive: Potency [1] | activity change, negative = inhibition [2] 2.95% [at 11.6 µM] | activity change, negative = thiol reactive [3] 20.5% [at 11.5 µM] | activity, negative = inhibition [4] -1.17% [at 11.6 µM] | redox activity (% of DA3003) [5] -4.67% [at 11.5 µM]

CC(C)=CCCC1(C)C=Cc2c(c(C)cc3c2[nH]c2ccccc23)O1 (stereo unspecified)
inactive: Potency [1] | Potency [2] | Potency [4] | Potency [5]
active: Potency [3] 2.93 µM

CNC(=O)c1ccccc1Nc1nc(Nc2ccc(N3CCNCC3)cc2)ncc1Cl
inactive: Potency [1] | Potency [2] | Potency [4] | Potency [5]
active: Potency [3] 3.36 µM

CC1(C(=O)O)CCCC2(C)C3=CCC4CC3(CCC12)CC4CO (stereo unspecified)
inactive: Potency [1] | Potency [2] | Potency [3] | Potency [4] | Potency [5]

C/C=C(/COC(=O)/C(C)=C/C)C(=O)OC(CC)c1ccc(OC)c(OC)c1 (stereo unspecified)
inactive: Potency [1] | Potency [2] | Potency [3] | Potency [4] | Potency [5]
